In PubChem BioAssay (NCI):
This is part of a sample that, as a whole, favours compounds with a hit. Of some 79,000 tested, about 15% had one in any assay. Unmarked numbers belong to inactive results. Activity calls are given as the source filed them. No stated cut-off is given here; in the data, active means growth inhibition above about 70%; inactive means the rest.

Legend:
[1] = NCI Yeast Anticancer Drug Screen. Data for the rad50 strain (AID 155);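 further: 0% = growth of vehicle-only cultures of the same strain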; settings: S. cerevisiae rad50 strain growth inhibition, hits give high values
Summary of the method: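 Genetically altered yeast (DNA repair pathway); compound treatment; growth inhibition vs vehicle ctrl.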

[2] = NCI Yeast Anticancer Drug Screen. Data for the mec2-1 strain (AID 157); settings: S. cerevisiae mec2-1 strain, hits give high values
Summary of the method: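 Growth inhibition is read against vehicle-treated controls after compound exposure of the mec2-1 yeast strain, which is defective in DNA damage repair or cell cycle control.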

[3] = NCI Yeast Anticancer Drug Screen. Data for the sgs1 mgt1 strain (AID 161);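 further: 0% = growth of cultures given vehicle only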; settings: S. cerevisiae sgs1 mgt1 strain, hits give high values
Summary of the method: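 Percent growth inhibition was derived by comparing compound-exposed mutant yeast with vehicle-exposed cultures. The strain carries alterations in DNA damage repair.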

[4] = NCI Yeast Anticancer Drug Screen. Data for the cln2 rad14 strain (AID 165);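 further: 0% = growth equal to vehicle treated cultures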; settings: S. cerevisiae cln2 rad14 strain, hits give high values
Summary of the method: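 Growth inhibition, relative to vehicle-treated controls, is the read-out. The test organism is a yeast strain with defined genetic alterations, cln2 rad14.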

[5] = NCI Yeast Anticancer Drug Screen. Data for the bub3 strain (AID 167); settings: S. cerevisiae bub3 mutant strain, hits give high values
Summary of the method: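 Yeast carrying a defined mutation is treated with each compound, and growth is compared with that of vehicle-exposed cells to give inhibition.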

[6] = NCI Yeast Anticancer Drug Screen. Data for the wt2 strain (AID 169);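 further: 0% = growth of vehicle-treated yeast cultures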; settings: S. cerevisiae wt2 strain growth inhibition, hits give high values
Summary of the method: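 Compound exposure of yeast; growth compared with vehicle controls; inhibition reported.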

[7] = NCI Yeast Anticancer Drug Screen. Data for the mlh1 rad18 strain (AID 175); settings: S. cerevisiae mlh1 rad18 strain growth inhibition, hits give high values
Summary of the method: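 Cells of a genetically altered yeast strain, deficient in DNA damage repair, were treated with compound. Their growth was then compared with that of vehicle-treated cultures to give inhibition.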

[8] = at 5.0 µM (retest, dose inferred, filed as 0.5)
[9] = at 50.0 µM (retest, dose inferred, filed as 5.0)

COc1nc(N)c(NC2OCC(O)C(O)C2O)c(=O)n1C (stereo not drawn)
growth inhibition ([1]; at 50.0 µM): -32.8% [middle of 5 runs]

O=Cc1cc([N+](=O)[O-])ccc1O.[Eu]
growth inhibition [1, 8]: 28%
growth inhibition [1, 9]: 51%
growth inhibition ([1]; at 50.0 µM): 81.3% (active)
growth inhibition [2, 8]: 46%
growth inhibition [2, 9]: 69%
growth inhibition ([2]; at 50.0 µM): 86.1% (active)
growth inhibition [3, 8]: -4%
growth inhibition [3, 9]: 95% (active)
growth inhibition ([3]; at 50.0 µM): 91.2% (active)
growth inhibition [4, 8]: 18%
growth inhibition [4, 9]: 97% (active)
growth inhibition ([4]; at 50.0 µM): 83.2% (active)
growth inhibition [5, 8]: 49%
growth inhibition [5, 9]: 96% (active)
growth inhibition ([5]; at 50.0 µM): 85.8% (active)
growth inhibition ([6]; at 1.2 µM): 6%
growth inhibition ([6]; at 3.7 µM): 7%
growth inhibition ([6]; at 11.0 µM): 20%
growth inhibition ([6]; at 33.0 µM): 36%
growth inhibition ([6]; at 100.0 µM): 98% (active)
growth inhibition [7, 8]: 29%
growth inhibition [7, 9]: 64%
growth inhibition ([7]; at 50.0 µM): 86.2% (active)

CCOC(=O)C1=C(C(=O)c2ccc(OC)cc2)C(c2c(Cl)cccc2Cl)C(C(=O)c2ccc(OC)cc2)=C(C(=O)OCC)N1
growth inhibition [1, 8]: 8%
growth inhibition [1, 9]: 19%
growth inhibition ([1]; at 50.0 µM): 53.9%
growth inhibition [2, 8]: 6%
growth inhibition [2, 9]: 35%
growth inhibition ([2]; at 50.0 µM): 71% (active)
growth inhibition [3, 8]: 19%
growth inhibition [3, 9]: -5%
growth inhibition ([3]; at 50.0 µM): 70.3% (active)
growth inhibition [4, 8]: -19%
growth inhibition [4, 9]: 18%
growth inhibition ([4]; at 50.0 µM): 88.2% (active)
growth inhibition [5, 8]: 14%
growth inhibition [5, 9]: 7%
growth inhibition ([5]; at 50.0 µM): 88.7% (active)

CN(C)c1nc(N)c(C#N)c(C#N)c1C#N
growth inhibition [1, 8]: 21%
growth inhibition [1, 9]: 62%
growth inhibition ([1]; at 50.0 µM): 69.6%
growth inhibition [2, 8]: 21%
growth inhibition [2, 9]: 44%
growth inhibition ([2]; at 50.0 µM): 88.2% (active)
growth inhibition [3, 8]: 11%
growth inhibition [3, 9]: 61%
growth inhibition ([3]; at 50.0 µM): 80.8% (active)
growth inhibition [4, 8]: 27%
growth inhibition [4, 9]: 45%
growth inhibition ([4]; at 50.0 µM): 53.9%
growth inhibition [5, 8]: 9%
growth inhibition [5, 9]: 79% (active)
growth inhibition ([5]; at 50.0 µM): 88.5% (active)
growth inhibition [7, 8]: 26%
growth inhibition [7, 9]: 85% (active)

Cc1nc2cc(Cl)ccc2n1-c1ccccc1
growth inhibition [1, 8]: 39%
growth inhibition [1, 9]: 92% (active)
growth inhibition ([1]; at 50.0 µM): 66.9%
growth inhibition [2, 8]: 38%
growth inhibition [2, 9]: 98% (active)
growth inhibition ([2]; at 50.0 µM): 17%
growth inhibition [3, 8]: -7%
growth inhibition [3, 9]: 94% (active)
growth inhibition ([3]; at 50.0 µM): 77.2% (active)
growth inhibition [4, 8]: 32%
growth inhibition [4, 9]: 99% (active)
growth inhibition ([4]; at 50.0 µM): 44%
growth inhibition [5, 8]: 4%
growth inhibition [5, 9]: 97% (active)
growth inhibition ([5]; at 50.0 µM): 76.5% (active)
growth inhibition ([6]; at 1.2 µM): 7%
growth inhibition ([6]; at 3.7 µM): 11%
growth inhibition ([6]; at 11.0 µM): 9%
growth inhibition ([6]; at 33.0 µM): 37%
growth inhibition ([6]; at 100.0 µM): 96% (active)
growth inhibition [7, 8]: 36%
growth inhibition [7, 9]: 85% (active)
growth inhibition ([7]; at 50.0 µM): 60.2%

Cc1ccc(OC(=O)c2ccc(N)cc2O)cc1
growth inhibition [1, 8]: 48%
growth inhibition [1, 9]: 86% (active)
growth inhibition ([1]; at 50.0 µM): 45.1%
growth inhibition [2, 8]: 83% (active)
growth inhibition [2, 9]: 90% (active)
growth inhibition ([2]; at 50.0 µM): 68.2%
growth inhibition [3, 8]: -3%
growth inhibition [3, 9]: 93% (active)
growth inhibition ([3]; at 50.0 µM): 42.5%
growth inhibition [4, 8]: 39%
growth inhibition [4, 9]: 97% (active)
growth inhibition ([4]; at 50.0 µM): 42.2%
growth inhibition [5, 8]: 24%
growth inhibition [5, 9]: 90% (active)
growth inhibition ([5]; at 50.0 µM): 77.7% (active)
growth inhibition ([6]; at 1.2 µM): 0%
growth inhibition ([6]; at 3.7 µM): -4%
growth inhibition ([6]; at 11.0 µM): 15%
growth inhibition ([6]; at 33.0 µM): 43%
growth inhibition ([6]; at 100.0 µM): 86% (active)
growth inhibition [7, 8]: 33%
growth inhibition [7, 9]: 97% (active)
growth inhibition ([7]; at 50.0 µM): 53.3%

OC(CF)(c1ccc(Cl)cc1)c1ccc(Cl)cc1
growth inhibition [1, 8]: 37%
growth inhibition [1, 9]: 74% (active)
growth inhibition ([1]; at 50.0 µM): 90.3% (active)
growth inhibition [2, 8]: 24%
growth inhibition [2, 9]: 75% (active)
growth inhibition ([2]; at 50.0 µM): 92.5% (active)
growth inhibition [3, 8]: 6%
growth inhibition [3, 9]: 91% (active)
growth inhibition ([3]; at 50.0 µM): 92.8% (active)
growth inhibition [4, 8]: 39%
growth inhibition [4, 9]: 97% (active)
growth inhibition ([4]; at 50.0 µM): 91.4% (active)
growth inhibition [5, 8]: 1%
growth inhibition [5, 9]: 91% (active)
growth inhibition ([5]; at 50.0 µM): 91% (active)
growth inhibition ([6]; at 1.2 µM): 16%
growth inhibition ([6]; at 3.7 µM): 16%
growth inhibition ([6]; at 11.0 µM): 17%
growth inhibition ([6]; at 33.0 µM): 93% (active)
growth inhibition ([6]; at 100.0 µM): 99% (active)
growth inhibition [7, 8]: 39%
growth inhibition [7, 9]: 75% (active)
growth inhibition ([7]; at 50.0 µM): 89% (active)

CCO/C=C1\SC(=S)N(c2cccc(O)c2)C1=O
growth inhibition [1, 8]: 57%
growth inhibition [1, 9]: 100% (active)
growth inhibition ([1]; at 50.0 µM): 28.4%
growth inhibition [2, 8]: 74% (active)
growth inhibition [2, 9]: 100% (active)
growth inhibition ([2]; at 50.0 µM): 15.3%
growth inhibition [3, 8]: 13%
growth inhibition [3, 9]: 90% (active)
growth inhibition ([3]; at 50.0 µM): 40.4%
growth inhibition [4, 8]: 29%
growth inhibition [4, 9]: 72% (active)
growth inhibition ([4]; at 50.0 µM): -2.6%
growth inhibition [5, 8]: 6%
growth inhibition [5, 9]: 91% (active)
growth inhibition ([5]; at 50.0 µM): 40.2%
growth inhibition ([6]; at 1.2 µM): -13%
growth inhibition ([6]; at 3.7 µM): -13%
growth inhibition ([6]; at 11.0 µM): -13%
growth inhibition ([6]; at 33.0 µM): 22%
growth inhibition ([6]; at 100.0 µM): 96% (active)
growth inhibition [7, 8]: 54%
growth inhibition [7, 9]: 100% (active)
growth inhibition ([7]; at 50.0 µM): 70.3% (active)

CC1(C)C(c2ccccc2)=Nc2ccccc21
growth inhibition [1, 8]: 0%
growth inhibition [1, 9]: 36%
growth inhibition ([1]; at 50.0 µM): 34.1%
growth inhibition [2, 8]: 3%
growth inhibition [2, 9]: 89% (active)
growth inhibition ([2]; at 50.0 µM): 92.6% (active)
growth inhibition [3, 8]: -13%
growth inhibition [3, 9]: 61%
growth inhibition ([3]; at 50.0 µM): 32.5%
growth inhibition [4, 8]: -2%
growth inhibition [4, 9]: 62%
growth inhibition ([4]; at 50.0 µM): 38%
growth inhibition [5, 8]: 9%
growth inhibition [5, 9]: 94% (active)
growth inhibition ([5]; at 50.0 µM): 96.7% (active)
